Screens deposited in PubChem BioAssay by National Center for Advancing Translational Sciences (NCATS).
Casp7 inh = blocks human caspase-7 allosterically or competitively. P55210. recombinant caspase-7, Ac-DEVD-AFC fluorescence rate. Potency, µM (doses to about 57.5 µM), hits mostly inhibitors. 75,000 tested, 0.02% active. AID 889; active means well fitted inhibition curve with a large enough effect in the main read-out, with a control signal flat, not every such curve was filed as active; inconclusive means small, poorly fitted or top-dose-only effect, or a change in a side signal
UbGFP stabilizer = proteasome inhibitors stabilizing ubiquitin-GFP reporter. Ubiquitin-GFP reporter cells, proteasome inhibition, GFP fluorescence; response scale: untreated = 0%, 10 µM MG-132 = 100%. Potency, µM (doses to about 45.9 µM), hits mostly activators. 67,000 tested, under 10 active; active means well fitted activation curve with a large enough effect, not every such curve was filed as active; inconclusive means small, poorly fitted or top-dose-only effect, or another doubt; inactive means no such curve, though single readings can be large or run the other way
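U2OS cells expressing ubiquitin(G76V)-GFP, seeded overnight in 0.5% FBS medium, then treated 4 hr at 37 C across 46 uM to 2.9 nM. GFP-positive cells counted by laser cytometry (488 ex/515 em); %activity scaled between basal and 10 uM MG-132.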
15-hLO-2 inh = inhibitors of human 15-lipoxygenase 2 (ALOX15B); 110,000 tested, 0.56% active; O15296; Potency, µM (series often up to 57.1 µM), hits mostly inhibitors; purified 15hLO-2, xylenol orange hydroperoxide absorbance; further: nearly all actives have a fitted effect of over 60% in size
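Read-out: hydroperoxide product oxidises ferrous iron, measured as xylenol orange complex via the 573-to-405 nm absorbance ratio after 30 min. Reaction: 50 nM enzyme, 15 min compound preincubation, 45 uM arachidonic acid, 90 min RT, Hepes pH 7.5 with Triton X-100.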
ALOX15 inhib = inhibitors of human 15-lipoxygenase (ALOX15); P16050; Potency, µM (titrated, usually from 57.1 µM), hits mostly inhibitors; AID 887; purified 15hLO-1, xylenol orange hydroperoxide absorbance; 74,000 tested, 1.4% active; further: nearly all actives have a fitted effect of over 55% in size
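Quantitative HTS in 25 mM Hepes pH 7.5 containing 0.01% Triton X-100: human 15hLO-1 at 40 nM, arachidonic acid at 50 uM, 6 min turnover. Product quantified via ferrous oxidation/xylenol orange, 573:405 nm absorbance ratio.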
USP2a inh = blocks human ubiquitin-specific protease USP2a; O75604; USP2a enzymatic assay, qHTS inhibition; Potency, µM (top dose mostly 38.3 µM), hits mostly inhibitors; 60,000 tested, 0.1% active; AID 927; further: nearly all actives have a fitted effect of over 60% in size
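Inhibition is measured in a cell-free coupled assay with 20 nM USP2 core, 20 nM Ub-PLA2 and 20 uM NBD C6-HPC, 2.5 h incubation. Activity normalized to NEM control.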
Casp1 inh = caspase-1 (human) inhibition, allosteric or competitive. P29466. Caspase-1 enzyme, Ac-WEHD-AFC fluorogenic rate. Potency, µM (top dose mostly 57.5 µM), hits mostly inhibitors. 75,000 tested, 0.03% active
A number is an active result; 0 = inactive; ? = inconclusive; - = no result shown; [ ] = another dose, or the depositor's remark. Shown is part of a subset that was picked to be rich in hits. Unless noted, the call rests on the fitted dose curve; in most records, active means well fitted curve in the direction sought with a large enough effect; inconclusive means small, poorly fitted or top-dose-only effect, or another doubt; inactive means no such curve, though single readings can be large; an effect the other way counts as inactive or inconclusive.

SMILES	Casp7 inh	UbGFP stabilizer	15-hLO-2 inh	ALOX15 inhib	USP2a inh	Casp1 inh
Nc1ncnc2nc(-c3ccc(N4CCOCC4)nc3)cc(-c3cccc(Br)c3)c12	?	-	0	10µM	-	-
Cc1ccc2[nH]c(=O)c(C(c3nnnn3CC3CCCO3)N3CCc4ccccc4C3)cc2c1 (configuration not stated)	0	0	0	0	-	?
Cc1ccc2[nH]c(=O)c(CN(CCc3ccccc3)C(c3nnnn3Cc3ccco3)C(C)C)cc2c1 (configuration not stated)	0	0	-	?	0	?
CCOC(=O)c1c(NC(=O)CSc2n[nH]c(N)n2)sc(CC)c1C	0	0	0	0	0	0
Cc1ccccc1-c1nc(N2CCOCC2)c2ccccc2n1	?	0	0	0	13µM	0
O=C(Nc1ccccc1)N1CC=C(c2ccccc2)CC1	0	0	0	25µM	0	0
CN1CCN(C(=O)c2ccc(-n3c(=O)c(=O)[nH]c4ccccc43)cc2)CC1	0	-	-	0	-	0
Cn1c(SCc2cccnc2)nc2cccnc21	0	0	0	0	5µM	0
C[C@@H]1C[C@H](C)CN(S(=O)(=O)c2cc(Cl)c(Oc3ccc([N+](=O)[O-])cc3Cl)c(Cl)c2)C1	0[11.5 µM]	0[9.17 µM]	0[11.4 µM]	0[11.4 µM]	-	0[11.5 µM]
O=C(O)c1cccc(CN2CCCCC2)c1	0[11.5 µM]	0[9.17 µM]	0[11.4 µM]	0[11.4 µM]	-	0[11.5 µM]
O=C(c1ccc2c(c1)OCO2)[C@@H]1[C@@H]2C(=O)N(C3CCCCC3)C(=O)[C@@H]2C2c3ccccc3C=CN21 (some centres not stated)	0	0	0	16µM	0	?
CCOc1ccc(C(=O)c2ccc(O)c(O)c2O)cc1	0	-	?	?	0	0
O=C(/C=C/c1ccc2c(c1)OCO2)c1cccs1	?	-	0	0	-	?
Cc1nc2ccccc2c2oc(C(=O)N3CCc4ccccc4C3)cc12	0	0	0	20µM	-	0
CNNCc1ccc(C(=O)NC(C)C)cc1	0	0	0	7.9µM	0	0
O=C(c1ccncc1)N1CCC2(CCCN(Cc3nccs3)C2)CC1	0	0	0	0.2µM	0	0
O=c1cc(-c2ccccc2Cl)oc2c(NS(=O)(=O)c3cc(Cl)cc(Cl)c3O)ccc(O)c12	-	-	16µM	-	-	-
Cc1ccc(NC(=O)c2ccc(Cl)c(N3C(=O)C=CC3=O)c2)cc1	-	-	0.32µM	-	-	-
COC(=O)CSc1nc(N2CCCCC2)c2c(c1C#N)CCCC2	0	0	0	0	13µM	0
Cc1ccc(OCC(=O)Nc2ccc(N3CCCC3)cc2)cc1C	0	0[9.17 µM]	0	5µM	0[7.66 µM]	0
Cc1cc(=O)oc2c1ccc1oc(/C(=N/O)c3ccccc3)c(C)c12	0	0	?	7.9µM	0	0
CO[C@@H]1/C=C\O[C@]2(C)Oc3c(C)c(O)c4c(O)c(c(CN5CCN(C)CC5)c(O)c4c3C2=O)NC(=O)/C(C)=C\C=C[C@@H](C)[C@@H](O)[C@H](C)[C@@H](O)[C@H](C)[C@H](OC(C)=O)[C@@H]1C	0[11.5 µM]	0[9.17 µM]	0[11.4 µM]	?	-	0[11.5 µM]
CCC(c1nnnn1Cc1ccco1)N(CCc1ccccc1)Cc1cc2cc(C)ccc2[nH]c1=O (configuration not stated)	?	0	0	16µM	0	?
Cc1cc(C)n(-c2nc(Nc3ccccc3)nc(-n3nc(C)cc3C)n2)n1	0	0	0	0	13µM	0
C=C(C)COc1ccc2c(c1)CCC1C2CC[C@]2(C)C(=O)/C(=N/O)CC12 (some centres not stated)	0[11.5 µM]	0[9.17 µM]	0[11.4 µM]	0[11.4 µM]	-	0[11.5 µM]
SMILES	Casp7 inh	UbGFP stabilizer	15-hLO-2 inh	ALOX15 inhib	USP2a inh	Casp1 inh
COCc1cc(CN2CCCC2)c(O)c2ncccc12	0	0	0	2.5µM	0	0
Nc1cc(CN2C(=O)c3ccccc3C2=O)cc(Cl)c1O	0	0	?	10µM	0	0
O=c1c2ccccc2sn1-c1cc(S(=O)(=O)N2CCOCC2)ccc1N1CCCC1	-	-	1µM	-	-	-
Cc1c(N2C(=O)c3ccc4c5c(ccc(c35)C2=O)CC4)c(=O)n(-c2ccccc2)n1C	0	0	?	25µM	0	0
CCc1ccc(NS(=O)(=O)c2ccc3[nH]cc(C(=O)N4CCCCC4)c(=O)c3c2)cc1	0	0	0	4µM	0	0
CCN(CC)c1ccc(NS(=O)(=O)c2ccc3c(c2)oc(=O)n3C)c(C)c1	0	0	0	20µM	-	0
NC(Cc1c[nH]c2ccccc12)C(=O)O (configuration not stated)	0	-	0	7.9µM	0	0
CC[C@H]1C(=O)OC[C@@H]1Cc1cncn1C	-	0	-	-	-	-
CN1CCN(c2ccnc(-c3cccnc3)n2)CC1	0	0	0	0	0	0
C=C/C(C)=C/[C@]1(C)SC(=O)C(C)=C1O	0	0	0	0	0	0
COc1cccc(/C=N/Nc2nc(Nc3ccccc3)nc(-n3nc(C)cc3C)n2)c1O	-	-	0	-	-	-
COCc1cc(C)nc(SCC(=O)c2ccc(O)c(O)c2)c1C#N	0	0	0[11.4 µM]	3.2µM	0	0
Cc1cc(Nc2ccccc2)nc(-c2ccccc2O)n1	0	0	0	0	0	0
O=C(CSc1nc2ccccc2s1)c1sc2sc3ccccc3[n+]2c1O	0[11.5 µM]	0[9.17 µM]	0[11.4 µM]	0[11.4 µM]	-	0[11.5 µM]
O=C(Nc1ccccc1)c1ccc2nc(-c3ccco3)c(-c3ccco3)nc2c1	?	0	?	6.3µM	0	?
CCOc1ccc(-c2nc(=S)[nH][nH]2)cc1	0	0	?	25µM	0	0
O=C(CSCc1ccc(Cl)cc1)c1ccco1	0	0	0	32µM	0	0
Cc1cccc(NS(=O)(=O)c2ccc(Cl)c(C(=O)O)c2)c1	0	-	-	0	-	0
O=C1CC(c2ccc3c(c2)OCO3)c2cc(O)ccc2O1 (configuration not stated)	-	-	0[0.0915 µM]	-	-	-
c1ccc(N2CCN(c3nc4cc5c(cc4s3)OCO5)CC2)cc1	0	0	0	13µM	0	0
CC1(C)CC(=O)C2=C(C1)OC1=C(C(=O)CC(C)(C)C1)C2c1ccc(O)cc1O	0	0[9.17 µM]	?	3.2µM	?	0
Cc1ccc2c(c1)c1c(n2C)C(C(N)=O)CCC1 (configuration not stated)	0	0	0	0	6.3µM	0
c1c2c(cc3sc(N4CCOCC4)nc13)OCO2	0	0	0	?	0	0
NC(=O)c1cc[n+](CC2=C(C(=O)O)N3C(=O)C(NC(=O)C(c4ccccc4)S(=O)(=O)[O-])C3SC2)cc1 (configuration not stated)	0	-	0	0	0	0
Nc1ccc(O)c2c(=O)cc(-c3ccccc3Cl)oc12	-	-	0[0.0915 µM]	-	-	-
Nc1c2c(nc3ccccc13)CCC[C@H]2O	0	0	0	0	0	0
COc1cccc(Nc2ncc3nc(-c4cccs4)c(=O)n(CCC#N)c3n2)c1	?	6.3µM	0	0	0	?
Cc1nn(-c2ccc(F)cc2F)c2c1-c1nc(N3CCCC3)ncc1CC2	0	0	0	25µM	0	0
CN1[C@@H]2CC[C@@H]1CC(OC(=O)[C@H](CO)c1ccccc1)C2 (some centres not stated)	-	-	0[0.0915 µM]	-	-	-
CC(C)=C1C2CCC1C1C(=O)N(c3nc(-c4ccc(F)cc4)c(C)s3)C(=O)C21 (configuration not stated)	-	-	0	-	-	-
